KKLEB tox: CF airway cell cytotoxicity counter-screen | KKLEB CF airway cells viability, ATPlite luminescence, overnight; active compounds read low; cells stimulated with P. aeruginosa culture filtrate | activity change (cytotoxicity), % at 5 µM | hit rate 0.36% among 360,000 | AID 602141;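 active = corrected activity change at or below -50% at 5 µM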
HIF-2a block: inhibitors of HIF-2a | 786-0 RCC cells HIF-2a reporter, luciferase luminescence, overnight | inhibition, % at 18.8 µM | hit rate 0.72% among 360,000 | AID 624352;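 active = inhibition of the luminescence signal of 40% or more relative to plate controls, in a single-dose primary screen at 18.75 µM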
CF NFkB block: blocks PAF-induced NF-kB reporter in cystic fibrosis cells; KKLEB NF-kB-GFP reporter, GFP fluorescence overnight; inhibition, % at 5 µM; hit rate 0.86% among 360,000;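 active = at least 50% inhibition at 5 µM, scaled per plate between neutral and stimulator controls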;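 also: PAF is a Pseudomonas aeruginosa culture filtrate used as stimulus; plate controls were PAF-stimulated DMSO wells for no effect and unstimulated DMSO wells for full effect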
TRPM1 prom inh: reduces MITF-dependent TRPM1 promoter luciferase signal; SK-MEL-5 TRPM1 promoter luciferase, 24 h; AID 488899; inhibition, % at 12.5 µM; hit rate 0.83% among 330,000;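 active = mean inhibition across replicates of 60% or more, whatever share of single replicates reaches that level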
Peg3 promoter: inhibitors of Peg3 promoter | AID 588405 | HeLa PEG-Prom luciferase reporter, luminescence, overnight | hit rate 1.7% among 360,000 | inhibition, % at 20 µM;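 active = inhibition of at least 50% at 20 µM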
Shn3 3UTR inh: Schnurri-3 reporter inhibition in Clone20 osteoblasts. Clone20 osteoblast Shn3 3'UTR firefly luciferase, 24 h. inhibition, % at 12.5 µM. hit rate 0.52% among 360,000. AID 588674;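 active = mean inhibition of at least 75% with every replicate also reaching 75%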;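 also: 0% = median of neutral control wells and 100% = pilot-screen positive control compound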
The depositor's hits bear a star; ? = inconclusive; . = no result shown. In the library only some 2.7% were active in any assay of this set; here they are far more common.

SMILES | KKLEB tox | HIF-2a block | CF NFkB block | TRPM1 prom inh | Peg3 promoter | Shn3 3UTR inh
CCCCN1C=CC(=C2C(=O)c3ccccc3C2=O)C=C1 | -72* | 89* | 4 | 96* | 110* | 91*
O=C(/C=C/c1ccc([N+](=O)[O-])cc1)Nc1ncc([N+](=O)[O-])s1 | -52* | -78 | 38 | 42 | -29 | 35
CC1=Nn2c(nnc2-c2ccccc2Cl)SC1 | -6 | 7 | -10 | -1 | -5 | -17
Cc1ccc(NC(=O)COc2ccc(C(=O)c3ccccc3)cc2)c(O)c1 | -4 | 6 | -12 | 8 | 5 | 38
COc1ccc(OC)c(NC(=O)COC(=O)c2c3c(nc4ccccc24)CCCC3)c1 | -48 | -9 | 37 | -11 | 78* | 90*
O=C(CCS(=O)(=O)c1ccccc1)Nc1nc2cc3c(cc2s1)OCCO3 | -23 | -88 | 45 | 1 | -87 | -30
N=c1n(CCN2CCCCC2)c2ccccc2n1CC(=O)c1ccc(Cl)c(Cl)c1 | -19 | -28 | 15 | . | 34 | 6
Cc1ccc(NC(=O)Cc2nc(CN(C)CC(=O)Nc3ccc(C)cc3)cs2)cc1 | 0 | 4 | -13 | 3 | 26 | 13
COc1ccccc1CNC(=O)Nc1nc(C(N)C(C)C)cs1 (configuration not stated) | -13 | 16 | -20 | . | -8 | -1
COc1ccc(C(C(=O)NC2CCCC2)N(C(=O)c2snc(-c3ccc(F)cc3)c2N)c2cccc(F)c2)cc1 (configuration not stated) | -22 | 4 | 6 | 19 | 51* | 4
COc1ccc(-c2oc(=O)c3cc(OC)c(OC)cc3c2-c2ccc3c(c2)OCO3)cc1 | 9 | -185 | -15 | -15 | -98 | -8
COC(=O)c1c(NC(=S)NN2CCN(C)CC2)sc2c1CCC(C)C2 (configuration not stated) | -45 | -10 | 26 | 51 | 107* | 17
CC(C)(C)OC(=O)N(CCc1ccccc1)Cc1cccc(OCc2cccc(NC(=O)C3CC3)c2)c1 | -4 | 11 | 5 | 8 | 1 | 20
O=C(c1cc2nc(-c3ccccc3)cc(-c3ccccc3)n2n1)N1CCCC1 | 5 | 24 | -8 | 1 | 18 | 17
Cc1ccc(C(=O)/C=C/c2ccc(-c3ccc(C)cc3)o2)cc1 | 0 | 20 | 2 | -1 | 74* | 92*
Cn1nc(C(=O)Nc2ccc(Cl)c(S(=O)(=O)N3CCOCC3)c2)c2ccccc2c1=O | -12 | 4 | 20 | -15 | 53* | -2
Cc1ccc(NC(=S)NCCc2ccccc2)nc1 | 8 | -244 | 15 | -84 | -209 | -64
CC(C)N(Cc1nccn1C)C(=O)c1ccc2oc(Cc3ccccc3)nc2c1 | -3 | -42 | 4 | -8 | -37 | -6
Cc1cccc(-c2ccc3[nH]c4c(c3c2)CCN2C[C@@H]([C@H](C)O)[C@@H](N(C)C(=O)Nc3ccc(F)cc3)C[C@@H]42)c1 | -12 | 2 | 28 | . | 100* | 1
CCOc1ccc(C(=O)O/N=C(\N)c2ccccn2)cc1OCC | -1 | -206 | -7 | -39 | -141 | -97
Cc1cc(OCC(=O)OC(C)C(=O)Nc2ccc(N3CCOCC3)cc2)ccc1Cl (configuration not stated) | -2 | -28 | 24 | -12 | -37 | 2
COc1ccc(/C=C2/SC(=S)N(CCCC(=O)Nc3ccccc3C(=O)O)C2=O)cc1 | -14 | 91* | -4 | 41 | 48 | 47
O=C(CN1CCCC1)N/N=C/c1c(O)ccc2ccccc12 | 7 | -3 | 3 | 38 | 32 | 91*
CC1(C)CC(N=Cc2c(O)n(Cc3ccc4c(c3)OCO4)c(=O)c3ccccc23)CC(C)(C)N1 | -9 | 5 | 5 | 11 | 82* | -3
FC(F)(F)c1nnc2c(Sc3ccccc3)nc3ccc(Cl)cc3n12 | -90* | 34 | 96* | 82* | 62* | 5
SMILES | KKLEB tox | HIF-2a block | CF NFkB block | TRPM1 prom inh | Peg3 promoter | Shn3 3UTR inh
COc1ccc2[nH]c3c4c(ccc3c2c1)C(=O)C=CC4=O | -19 | 80* | 64* | 79* | 117* | 96*
CCN(CC)S(=O)(=O)c1ccc(N/N=C(\C)c2ccc(OC)cc2O)nc1 | 0 | 6 | -5 | 55 | 38 | 91*
O=S(=O)(c1ccccc1)N1CCN(c2cc(-c3ccccc3)nc3ncnn23)CC1 | 9 | 10 | 15 | 49 | 14 | 84*
CC(C)(C)C(=O)NC1(C(F)(F)F)NC(=O)N(c2ccc(F)cc2)C1=O (configuration not stated) | -2 | 15 | 14 | -1 | 9 | 0
Cc1nn(-c2ccccc2)c(N2CCCC2)c1/C=N/NC(=O)c1cc(-c2cccnc2)nc2ccccc12 | -7 | 17 | 22 | 10 | 46 | 13
Cc1ccc(NC(=O)C2CCN(c3ncnc4sc(C)c(C)c34)CC2)cc1S(=O)(=O)N(C)C | -20 | 16 | 17 | 13 | 27 | 34
CCOC(=O)c1c(-c2ccccc2)csc1NC(=O)c1ccc(N2C(=O)CCC2=O)cc1 | -57* | 15 | 69* | -1 | 12 | -5
CN(C)CCCNc1cc(-c2ccccc2)nc2cc(-c3cccc(F)c3)nn12 | 8 | -47 | -10 | 63* | 101* | -37
O=C1CC(=C(c2ccccc2)c2ccccc2)C(=O)N1CCCCN1CCN(c2cccc(Cl)c2)CC1 | 4 | 28 | 7 | 10 | 50* | 5
Oc1ccc(N=C/C=C/c2cccc(Br)c2)cc1-c1nc2ccccc2s1 | -1 | -129 | -20 | 9 | 67* | -48
COc1cc2c(cc1NC(=O)CN1C(=O)NC3(CCc4ccccc43)C1=O)oc1ccccc12 (configuration not stated) | -8 | -41 | 2 | 3 | 57* | 9
CCCCNC1=CC(=O)C(=O)c2ccccc21 | 0 | 8 | 4 | 94* | 13 | 16
COc1ccc(S(=O)(=O)Nc2ccc3c(c2)C(=O)N([C@H](C)CO)C[C@H](C)[C@@H](CN(C)S(=O)(=O)c2c(C)noc2C)O3)cc1 | 5 | 9 | -3 | -12 | -10 | 3
COc1cc(C(=O)NC2CCN(C)CC2)ccc1Nc1ncc2c(n1)N(C1CCCCC1)CCC(=O)N2C | -26 | -37 | -101 | ? | 91* | 52
C=CCC[C@H](Cc1ccc(F)cc1)C(=O)OC[C@H](Cc1c[nH]c2ccccc12)NC(=O)[C@@H](CC=C)CC(=O)N[C@@H](CO)Cc1ccccc1 | -35 | -2 | 40 | 75* | 35 | 72
COC(=O)c1ccc(COc2ccccc2/C=C(\C#N)C(=O)Nc2c(C)cc(C)cc2C)cc1 | -20 | 2 | 23 | 8 | 75* | 71
C#CC[N+]1(CC#Cc2ccccc2)CCCCC1 | -4 | 13 | 6 | 0 | 4 | 11
N#Cc1ccc(CN2CCN(C(=O)CC(NC(=O)c3ccccc3)c3ccccc3)CC2)cc1 (configuration not stated) | 3 | 4 | 5 | -6 | 8 | 10
